High-throughput results deposited in PubChem BioAssay by National Center for Advancing Translational Sciences (NCATS).
Shown are actives, neighbours in structure and some others; about 3.6% of the full set was active somewhere.
aSyn yeast inh: qHTS of alpha-syn Inhibitors. Yeast expressing alpha-synuclein, growth rescue, BacTiter-Glo, 24 h. Potency, µM (top dose mostly 46.1 µM), for inactives: at the top dose growth rescue (activation), usual class: activators. 0.14% of 370,000 active; further: % of control where 0% means no effect; nearly all actives have a fitted effect of over 65% in size
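Rescue of yeast growth: cells expressing toxic alpha-synuclein, induced in galactose at OD600 0.02, incubated with compound 24 h at 30 C. ATP luminescence quantified growth; inhibitors of toxicity appear as activators.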
MmCpn inh: Inhibitors of TCP-1 ring complex (TRiC) of Methanococcus maripaludis (MmCpn): qHTS. Potency, µM (titrated, usually from 76.9 µM), without a hit: at the top dose activity, negative = inhibition, most hits filed as inhibitors. purified Mm-Cpn ATPase, ADP Transcreener TR-FRET. 0.031% of 330,000 active. Chaperonin Mm-Cpn (Methanococcus maripaludis); further: on the % scale 0 is the no-effect control and ±100 the full control effect; nearly all actives have a fitted effect of over 80% in size
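Purified archaeal chaperonin (25 nM final) was preincubated with compound for 10 min at 37°C, then ATP (10 uM final) was added for 30 min at 37°C in Tris pH 7.4/KCl/MgCl2/DTT buffer. ADP was quantified by HTRF Transcreener TR-FRET.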
Abeta rescue: qHTS for compounds that reverse cellular toxicity of Amyloid beta (A-beta) peptide in yeast: Primary Screen; yeast expressing A-beta42, growth rescue, OD600, 48 h; response scale: 0% DMSO, 100% iron-clioquinol control; Potency, µM (series often up to 46.1 µM), most hits filed as activators; 0.063% of 410,000 active; further: nearly all actives have a fitted effect of over 55% in size
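Yeast A-beta toxicity model in growth medium with pinned compounds, 48 h at 30 C; growth read as absorbance at 600 nm. Normalized to FeCl3/clioquinol equimolar mix (positive) and DMSO (negative).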
ClpP mod: qHTS Assay for Activators of ClpP | 1.9% of 340,000 active | AID 651965, 2013 | Potency, µM (top dose mostly 57.5 µM), inactives show top-dose activity change, negative = active | purified B. subtilis ClpP, FRET peptide cleavage, 20 min | ATP-dependent Clp protease proteolytic subunit (Bacillus subtilis (strain 168)), P80244; active means well fitted falling curve with a large enough effect; inconclusive means small, poorly fitted or top-dose-only effect; inactive means no such curve, though single readings can be large or run the other way; further: the source files actives as falling curves though it sought activators and does not explain the sign; nearly all actives have a fitted effect of over 65% in size
Target sequence (P80244 whole entry, looked up): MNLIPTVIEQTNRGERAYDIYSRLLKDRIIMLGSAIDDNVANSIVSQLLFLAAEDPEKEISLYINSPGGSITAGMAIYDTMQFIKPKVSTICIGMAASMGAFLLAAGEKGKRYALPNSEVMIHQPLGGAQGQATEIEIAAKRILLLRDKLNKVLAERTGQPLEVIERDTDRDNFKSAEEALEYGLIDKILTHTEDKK
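FRET quenching reversal measured ClpP activation: 10 microg/mL B. subtilis ClpP at pH 8 with the FRET-FV decapeptide, read at 430 nm after 320 nm excitation. The 20-min minus 0-min signal was scaled between DMSO/no-enzyme wells and ADEP (5.8 microM final).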
FUS yeast rescue: qHTS for Suppressors of FUS Proteinopathy: Primary screen using FUS-linked yeast assay; S. cerevisiae FUS-expressing, growth rescue, OD600, 24 h; Potency, µM (doses to about 76.6 µM), actives largely listed as activators; 0.24% of 390,000 active;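 further: plate controls were DMSO vehicle for no effect and reference control for full effect; nearly all actives have a fitted effect of over 55% in size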
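Cultures pregrown in 2.5% raffinose medium are shifted to minimal medium containing 2% galactose to express toxic FUS. Compounds are tested at several concentrations. After 24hr at 30C, growth is quantified at 600 nm absorbance.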
TDP43 rescue: qHTS of TDP-43 Inhibitors; TDP-43 expressing yeast growth rescue, BacTiter-Glo, 24 h; 1.8% of 410,000 active; Potency, µM (top dose mostly 46.1 µM), for the others: top-dose growth rescue (activation), most hits filed as activators; AID 652104, 2013; further: % of control where 0% means no effect; nearly all actives have a fitted effect of over 50% in size
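Readout is BacTiter-Glo luminescence of cell growth, so inhibitors register as activators. TDP-43-expressing yeast at OD600=0.02 in galactose medium, after raffinose pregrowth to mid-log, were incubated with compound for 24 hr at 30 deg C.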
Numbers without * were called inactive. Unless noted, the call rests on the fitted dose curve; in most records, active means well fitted curve in the direction sought with a large enough effect; inconclusive means small, poorly fitted or top-dose-only effect, or another doubt; inactive means no such curve, though single readings can be large; an effect the other way counts as inactive or inconclusive. Potency means the concentration at half of the fitted maximal effect.

Screening COc1ccc(-c2cc(C#N)nc(Cl)n2)cc1 returned aSyn yeast inh -9%, MmCpn inh -3%, Abeta rescue inactive, ClpP mod 0%, FUS yeast rescue inactive and TDP43 rescue 4µM*.
Screening O=C(NCC1CCCO1)c1cc2c([nH]c3ccccc32)c(-c2cccc(Br)c2)n1 (stereo not drawn) returned aSyn yeast inh 16%, MmCpn inh inconclusive, Abeta rescue inactive, ClpP mod 4%, FUS yeast rescue inconclusive and TDP43 rescue 10µM*.
`O=C(O)CCC(=O)N1CCN(c2ccccn2)CC1` gave aSyn yeast inh -8%, MmCpn inh -3%, Abeta rescue inactive, ClpP mod 25µM* and TDP43 rescue 8%.
CCC(C)Nc1nc(-c2cccc(OC)c2O)nc2ccccc12 (stereo not drawn) was read as aSyn yeast inh -9%, MmCpn inh 2%, Abeta rescue inactive, ClpP mod 0%, FUS yeast rescue inactive and TDP43 rescue 11µM*.
Screening CCCCn1c(CN2CCN(c3cccc(Cl)c3)CC2)nc2c1c(=O)n(C)c(=O)n2C returned aSyn yeast inh 2%, MmCpn inh 2%, Abeta rescue inactive, ClpP mod 3%, FUS yeast rescue inactive and TDP43 rescue 20µM*.
COc1ccc(-c2nc(CNS(=O)(=O)c3ccc(C)cc3)cs2)cc1 was read as Abeta rescue inactive, ClpP mod 4%, FUS yeast rescue inactive and TDP43 rescue 3%.
For CN(Cc1ccccc1C#N)S(=O)(=O)c1cccs1 the results were aSyn yeast inh 1%, MmCpn inh -5%, Abeta rescue inactive, FUS yeast rescue inactive and TDP43 rescue -23%.
Screening COc1ccc(Cc2nnc(SCc3ccc([N+](=O)[O-])cc3)o2)cc1 returned aSyn yeast inh 7%, MmCpn inh 1%, Abeta rescue inactive, ClpP mod -1%, FUS yeast rescue inactive and TDP43 rescue 18µM*.
Screening CCCCn1nc(NC(=O)CCC)c2cc3cc(OC)ccc3nc21 returned aSyn yeast inh 11%, MmCpn inh -6%, Abeta rescue inactive, ClpP mod 32µM*, FUS yeast rescue inactive and TDP43 rescue inconclusive.
Screening Cc1cccc(OCC(=O)Nc2cccc(OCc3cc(=O)n4cccc(C)c4n3)c2)c1 returned Abeta rescue inactive, ClpP mod -6%, FUS yeast rescue inactive and TDP43 rescue -11%.
For Cc1ccc(C(=O)CSc2nccn2-c2ccccc2)cc1 the results were aSyn yeast inh 12%, MmCpn inh -1%, Abeta rescue inactive, ClpP mod 28µM*, FUS yeast rescue inactive and TDP43 rescue inconclusive.
`COc1ccc(-n2cc(-c3ccc(Cl)cc3)[nH]c2=S)cc1` gave aSyn yeast inh -2%, MmCpn inh -2%, Abeta rescue inactive, ClpP mod inconclusive, FUS yeast rescue inactive and TDP43 rescue 12%.
For Cc1cc(C)c2c(c1)C1C=CCC1C(C(=O)O)N2 (stereo not drawn) the results were aSyn yeast inh -6%.
CC(=O)c1cccc(NC(=O)C2(C)Cc3c(-c4ccccc4)ccnc3O2)c1 (stereo not drawn) was read as aSyn yeast inh -3%, Abeta rescue inactive, ClpP mod 0%, FUS yeast rescue inactive and TDP43 rescue 20µM*.
For CCOc1ccc(CN2CCNC(=O)C2CC(=O)NCCc2cnccn2)cc1 (stereo not drawn) the results were aSyn yeast inh -5%, MmCpn inh 4%, Abeta rescue inactive, ClpP mod 0%, FUS yeast rescue inactive and TDP43 rescue -7%.
For Cc1nn(CCC#N)c2nc(-c3ccccc3)cc(C(F)(F)F)c12 the results were aSyn yeast inh 5%, MmCpn inh 3%, Abeta rescue inactive, ClpP mod 32µM*, FUS yeast rescue inactive and TDP43 rescue 12%.
`O=c1n(Cc2ccccc2)nc2n1-c1cc(Cl)ccc1OC2` gave Abeta rescue inactive, ClpP mod 1%, FUS yeast rescue inactive and TDP43 rescue 23%.
For COCCNC(=O)c1csc(Nc2cccc3ccccc23)n1 the results were aSyn yeast inh 0%, MmCpn inh 0%, Abeta rescue inactive, ClpP mod -10%, FUS yeast rescue inactive and TDP43 rescue 28%.
`CCCCCc1ccc(-c2cn(CCc3c[nH]c4ccccc34)nn2)cc1` gave aSyn yeast inh -2%, MmCpn inh 0%, Abeta rescue inactive, ClpP mod 0%, FUS yeast rescue inactive and TDP43 rescue 13%.
O=C(N/N=C/c1ccc([N+](=O)[O-])o1)C(O)c1ccccc1 (stereo not drawn) was read as aSyn yeast inh 1%, MmCpn inh 0%, Abeta rescue inactive, ClpP mod 2%, FUS yeast rescue inactive and TDP43 rescue 24%.
For Cc1ccc2[nH]c3c(Cl)ncnc3c2c1 the results were aSyn yeast inh 13%, MmCpn inh 1%, Abeta rescue inactive, FUS yeast rescue inactive and TDP43 rescue 7%.
For CCOc1ccc(-c2cc(C(=O)N3CCC(C)CC3)c3ccccc3n2)cc1 the results were aSyn yeast inh -14%, Abeta rescue inactive, ClpP mod 32µM*, FUS yeast rescue inactive and TDP43 rescue 27%.
For Fc1ccc(NCc2nnc(SCc3ccccc3)o2)cc1 the results were aSyn yeast inh 4%, MmCpn inh 1%, Abeta rescue inactive, ClpP mod 0%, FUS yeast rescue inactive and TDP43 rescue inconclusive.
For COC(=O)[C@]12C[C@H](CC(=O)N3CCCC3)C(=O)N(Cc3ccc(Cl)cc3Cl)C1=C[C@H](C(C)(C)C)O[C@@H]2C the results were FUS yeast rescue 18µM*.
`C=CCC[C@@H](Cc1ccc(F)cc1)C(=O)OC[C@@H]1CCCN1C(=O)[C@@H](CC=C)CC(=O)N[C@@H](CO)Cc1ccccc1` gave aSyn yeast inh -1%, MmCpn inh 0%, Abeta rescue inactive, ClpP mod 1%, FUS yeast rescue 22µM* and TDP43 rescue 13µM*.
`N#Cc1c(SCC(=O)O)nc(-c2ccccc2)c2c1CCCC2` gave aSyn yeast inh 9%, MmCpn inh -11%, Abeta rescue inactive, ClpP mod -2%, FUS yeast rescue inactive and TDP43 rescue -10%.
